Compound activity deposited in PubChem BioAssay by several laboratories.
CYP2C9 act: activators of human CYP2C9; recombinant CYP2C9, luciferin-H conversion, luminescence; hits give high values; factor 1 = untreated enzyme, 0 = blocked; activation factor at 5 µM; P11712; AID 1024; actives 1.4% (n = 96,000);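 active = activation factor of 2 or more for CYP2C9 at a 5 µM dose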
Target sequence (P11712 whole entry, looked up): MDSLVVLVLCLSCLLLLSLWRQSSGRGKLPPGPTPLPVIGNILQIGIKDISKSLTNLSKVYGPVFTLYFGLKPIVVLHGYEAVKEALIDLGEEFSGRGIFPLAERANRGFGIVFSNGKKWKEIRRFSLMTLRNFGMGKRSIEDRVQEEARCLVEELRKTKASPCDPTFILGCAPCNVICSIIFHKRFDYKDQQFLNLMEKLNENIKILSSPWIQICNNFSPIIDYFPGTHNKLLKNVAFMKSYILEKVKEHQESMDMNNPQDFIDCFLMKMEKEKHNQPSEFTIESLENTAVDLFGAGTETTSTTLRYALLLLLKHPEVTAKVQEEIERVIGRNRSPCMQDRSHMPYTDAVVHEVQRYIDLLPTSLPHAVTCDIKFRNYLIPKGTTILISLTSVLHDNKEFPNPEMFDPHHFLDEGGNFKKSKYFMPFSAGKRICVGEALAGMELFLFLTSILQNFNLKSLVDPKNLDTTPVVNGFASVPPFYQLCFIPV
CYP2C19 act: cytochrome P450 2C19 (human) activation; activation factor at 5 µM; AID 1025; P33261; recombinant CYP2C19, luciferin-H EGE luminescence; hits give high values; 0 = fully inhibited enzyme, 1 = untreated enzyme; 96,000 tested, under 10 active;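 active = activation factor of at least 2 at 5 µM in the primary screen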
sEH inhibitor: soluble epoxide hydrolase (human) inhibition. inhibition, % at 2 µM. recombinant human sEH enzymatic activity assay. actives 0.34% (n = 91,000). P34913; in the data active = inhibition above about 80%
sEH act: activators of human soluble epoxide hydrolase. activation, % at 2 µM. AID 717. actives 0.04% (n = 91,000). P34913. purified human sEH enzymatic activity, activator screen; in the data active = activation above about 37%
CYP2C19 inhib: inhibitors of human CYP2C19; CYP2C19 Supersomes, luciferin-H EGE luminescence, 30 min; inhibition, % at 5 µM; actives 21% (n = 96,000); P33261;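 active = CYP2C19 inhibition above a set limit at 5 µM in the primary screen, cut at about 50% in these data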
CYP2C9 inhib: human CYP2C9 inhibition | P11712 | CYP2C9 Supersomes, luciferin-H conversion, luminescence | inhibition, % at 5 µM | actives 20% (n = 96,000) | AID 777;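 active = blocking of liver enzyme CYP2C9 beyond about 50% at 5 µM, limit read from the data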
Of the large screens only hits and unclear results are named; the others gave an inactive call. Shown are actives, neighbours in structure and some others; about 27% of the full set was active somewhere.

CC1c2[nH]c3ccccc3c2CCN1S(C)(=O)=O (stereo unspecified)	CYP2C19 inhib 97.7
CC(/C=C1\SC(=S)N(NC(=O)c2ccc(C)cc2)C1=O)=C\c1ccccc1	CYP2C9 inhib 61.2
CCc1ccc(C(C)NC(=O)/C=C/c2ccc(Br)cc2)cc1 (stereo unspecified)	none
COc1ccc(CCN(C)Cc2ccc(OC)c(OCc3ccccc3)c2)cc1OC	none
Cc1ccc(Cn2c(SCC(=O)N/N=C/c3ccc(C)o3)nc3ccccc32)cc1	none
CC(=O)c1cccc(NC(=S)NC(=O)CC(C)C)c1	CYP2C9 inhib 55.8
O=C(Nc1ccccc1)OC1C2CCC1C(N1CCCCC1)CC2 (stereo unspecified)	none
CC1CCCCC1n1c(=S)[nH]c2ccccc2c1=O (stereo unspecified)	CYP2C19 inhib 72.0 (no result: sEH inhibitor, sEH act)
COC(=O)CN1C(=O)C2(C(C#N)=C(N)Oc3c2c(C)nn3-c2ccccc2)c2ccccc21 (stereo unspecified)	none (no result: CYP2C9 act, CYP2C19 act, CYP2C19 inhib, CYP2C9 inhib)
COc1ccccc1C(=O)N1CCN(S(=O)(=O)c2ccccc2)CC1	CYP2C19 inhib 92.6, CYP2C9 inhib 52.1
CCOC(=O)C1CCCN(Cc2ccccc2C)C1 (stereo unspecified)	CYP2C19 inhib 88 (no result: sEH inhibitor, sEH act)
NS(=O)(=O)c1ccc(S(=O)(=O)N(Cc2ccccc2F)CC2CCCO2)cc1 (stereo unspecified)	none
O=C1NC(Cc2c[nH]c3ccccc23)C(=O)N1CCOc1ccccc1 (stereo unspecified)	CYP2C19 inhib 82, CYP2C9 inhib 57
O=C(OCC#CCSc1nnc(-c2ccc(Br)cc2)o1)c1ccco1	none
CC1=C(C(=O)OC2CCCCCCC2)C(c2cccc(O)c2)NC(=O)N1 (stereo unspecified)	CYP2C19 inhib 81.2, CYP2C9 inhib 80.8 (no result: sEH inhibitor, sEH act)
C=C(C)COc1ccc(-c2ncncc2Oc2ccc(OC)cc2)c(O)c1	CYP2C19 inhib 92, CYP2C9 inhib 98
O=C(CCC(=O)OCCCC(F)(F)C(F)(F)F)Nc1ccc(Cl)cc1Cl	CYP2C19 inhib 70
Cc1cc(C(=O)NNC(=S)NC(=O)/C=C/c2ccccc2Cl)n[nH]1	none
CC(N=C1NS(=O)(=O)c2ccccc21)C(=O)NCc1ccc2c(c1)OCO2 (stereo unspecified)	CYP2C19 inhib 58, CYP2C9 inhib 86
CCn1c(SCC(=O)N2CCN(c3ccccc3)CC2)nnc1-c1ccncc1	none (no result: CYP2C9 act, CYP2C19 act, CYP2C19 inhib, CYP2C9 inhib)
Clc1ccc(Sc2cc(Cl)c(-c3ccccc3)nn2)cc1	CYP2C19 inhib 55, CYP2C9 inhib 66
Cn1nccc1C(=O)N1CCN(c2ccc(F)cc2)CC1	none (no result: CYP2C9 act, CYP2C19 act, CYP2C19 inhib, CYP2C9 inhib)
O=C(Nc1nc(-c2cccc([N+](=O)[O-])c2)cs1)C(c1ccccc1)c1ccccc1	CYP2C9 inhib 73.9
CC(C)CC(=O)NN(C)c1nc(-c2ccccc2)nnc1C(F)(F)F	CYP2C19 inhib 78
O=C(N/N=C/c1cccnc1)C1CCCN(S(=O)(=O)c2ccccc2)C1 (stereo unspecified)	none
COc1ccc(OC)c(N(CC(=O)Nc2cccnc2)S(C)(=O)=O)c1	CYP2C19 inhib 56
Cc1cccc(Cc2c(C)nc3c(C(=O)N4CCN(Cc5ccc6c(c5)OCO6)CC4)cnn3c2C)c1	CYP2C19 inhib 93, CYP2C9 inhib 76
CCc1ccc(-c2nc(CSCC(=O)N3CCN(c4ncccn4)CC3)c(C)o2)cc1	CYP2C9 inhib 75.0
C=CCn1c(SCC(=O)NC2CCS(=O)(=O)C2)nc2scc(C3CC3)c2c1=O (stereo unspecified)	CYP2C9 inhib 72
Cc1cccc(C)c1NC(=S)NC(=O)CCc1ccccc1	CYP2C19 inhib 50
CCOC(=O)CN(C(=O)CSc1nnc2c(n1)[nH]c1ccc(OC)cc12)c1ccc(F)cc1	none (no result: sEH inhibitor, sEH act)
O=C(O)CC1NC(=O)N(c2ccc(Cl)cc2)C1=O (stereo unspecified)	none
CC1CC(C)CN(CCCNC(=O)c2csc3c2CCCC3)C1 (stereo unspecified)	none
O=C1c2ccccc2C(O)(Cc2ccccc2)N1C1CCCCC1 (stereo unspecified)	none
COc1cc(CCC(=O)N2CCN(S(=O)(=O)c3ccc(C)c(C)c3)CC2)cc(OC)c1OC	CYP2C19 inhib 56
Cc1ccc(NC(=O)N2CCC(C(=O)Nc3ccc(C)cc3C)CC2)cc1	none (no result: CYP2C9 act, CYP2C19 act, CYP2C19 inhib, CYP2C9 inhib)
CC(=NCc1ccco1)c1c(O)n(C2CCCCC2)c(=O)[nH]c1=O	CYP2C19 inhib 97, CYP2C9 inhib 55
CCN(CC)S(=O)(=O)c1cc(Br)c(C)cc1OC	CYP2C9 act 2
Cc1ccc(NC(=O)c2cccc(OCc3c(C)noc3C)c2)c(C)c1	CYP2C19 inhib 81, CYP2C9 inhib 88
COc1cc(OC)c(NC(=S)Nc2cccc(C(C)=O)c2)cc1Cl	CYP2C19 inhib 54.3
